From article PMC4336329 (PLoS ONE, 2015) come the findings set out here.

Out of some 310,000 compounds screened, about 14,000 (4.5%) showed an effect of 50% or more. The effect is printed as a negative number. Shown is part of a subset that was picked to be rich in strong results.
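Further: peak tail current of the secondary pulse compared with the same well before compound.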

In this assay the target is human ether-à-go-go-related gene (hERG) potassium channel (human, UniProt Q12809). Put plainly: primary screen, population patch clamp on CHO cells stably expressing hERG; higher = less effect of the substance.
Sequence of human ether-à-go-go-related gene (hERG) potassium channel (Q12809 whole entry, looked up): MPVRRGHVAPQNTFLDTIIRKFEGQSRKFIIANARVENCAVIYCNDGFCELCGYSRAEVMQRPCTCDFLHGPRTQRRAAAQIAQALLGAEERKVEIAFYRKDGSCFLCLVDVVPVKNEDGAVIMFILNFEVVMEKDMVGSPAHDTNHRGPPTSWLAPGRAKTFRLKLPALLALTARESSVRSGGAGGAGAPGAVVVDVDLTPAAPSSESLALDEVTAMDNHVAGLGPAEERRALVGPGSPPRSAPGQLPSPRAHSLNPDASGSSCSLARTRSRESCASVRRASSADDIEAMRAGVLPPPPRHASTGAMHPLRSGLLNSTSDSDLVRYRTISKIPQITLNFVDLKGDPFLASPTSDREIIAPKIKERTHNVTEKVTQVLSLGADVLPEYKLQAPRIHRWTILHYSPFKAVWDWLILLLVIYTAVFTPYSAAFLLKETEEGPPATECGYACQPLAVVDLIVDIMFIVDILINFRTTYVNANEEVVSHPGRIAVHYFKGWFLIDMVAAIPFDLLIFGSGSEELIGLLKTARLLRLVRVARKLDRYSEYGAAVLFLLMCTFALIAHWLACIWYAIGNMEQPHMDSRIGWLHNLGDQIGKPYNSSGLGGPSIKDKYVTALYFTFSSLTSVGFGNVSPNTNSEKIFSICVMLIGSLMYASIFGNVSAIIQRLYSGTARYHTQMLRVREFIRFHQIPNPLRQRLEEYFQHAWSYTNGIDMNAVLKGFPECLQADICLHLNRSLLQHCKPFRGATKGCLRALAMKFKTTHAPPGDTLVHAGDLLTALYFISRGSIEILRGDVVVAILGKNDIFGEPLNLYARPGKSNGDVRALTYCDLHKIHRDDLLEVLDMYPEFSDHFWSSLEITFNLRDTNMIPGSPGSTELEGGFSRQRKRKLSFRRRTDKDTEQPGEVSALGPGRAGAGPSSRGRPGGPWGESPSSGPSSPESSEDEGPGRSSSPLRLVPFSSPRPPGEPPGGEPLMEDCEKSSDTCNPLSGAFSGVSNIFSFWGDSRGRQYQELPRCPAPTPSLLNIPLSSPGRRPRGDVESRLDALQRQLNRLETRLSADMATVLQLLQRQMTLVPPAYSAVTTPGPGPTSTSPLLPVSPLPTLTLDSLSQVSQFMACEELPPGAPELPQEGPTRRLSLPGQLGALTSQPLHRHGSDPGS
Turning to `Cc1ccc(N2CCC(N3CCN(C)C(CCO)C3)CC2)cc1` (stereo not drawn), the “hERG current change (%, negative = inhibition) at 10uM” value is recorded as 12.8%.
As for `CC(C)(C)c1ccc(CS(=O)CC(O)CO)cc1` (stereo not drawn), the figure is 19.3%; as for `CC(=NCc1ccco1)c1c(O)n(-c2ccccc2)c(=O)[nH]c1=O`, 4.82%; as for `CCOC(=O)CSc1nnc(CNc2ccc(Cl)cc2)n1Cc1ccccc1`, -21.8%.
As for `C=C(C)CCC1(C)NC(=O)N(c2ccccc2)N1` (stereo not drawn), the figure is -4.03%; as for `CC(C)C(=O)N1CCN(c2ccc(NC(=O)c3ccc4c(c3)OCCO4)cc2Cl)CC1`, -15%; as for `Cl.OC1(c2ccccc2)CCN(Cc2ccccc2)C2CCCCC21` (stereo not drawn), -15.6%.
As for `CCOc1cccc2cc(-c3csc(NC(=O)CCC(=O)NCCCN4CCC(C)CC4)n3)c(=O)oc12`, the figure is -44.6%.
Regarding `O=C(OCC(=O)N1CCN(C(=O)c2ccco2)CC1)c1cccc(F)c1`, the “hERG current change (%, negative = inhibition) at 10uM” value was -16.8%.
`Cc1nn(CCCC(=O)NC2CCC(C)CC2)c(=O)c2nn(-c3ccccc3)c(C)c12` (stereo not drawn): the “hERG current change (%, negative = inhibition) at 10uM” value is listed as -5.97%.
As to `CC1(C)CC(NC(=O)C(F)(F)F)CC(C)(C)N1OC(=O)c1ccco1`, the “hERG current change (%, negative = inhibition) at 10uM” value was determined as 1.13%.
As to `OC(COc1ccc2cc(Br)ccc2c1)CN1CCOCC1` (stereo not drawn), the “hERG current change (%, negative = inhibition) at 10uM” value is -48.4%.
Turning to `Cc1cc(Cl)ccc1OCCCC(=O)NCc1ccncc1`, the “hERG current change (%, negative = inhibition) at 10uM” value was -44.4%.
The figure for `NC(N)=N/N=C/c1ccc(N(c2ccccc2)c2ccccc2)cc1.O=[N+]([O-])O` is -50.8%; for `CCOC(=O)c1cc(=O)[nH]c2ccccc12` it is 19%.
Consider `O=C(CCCN1C(=O)NC2(CCCC2)C1=O)N1CCN(S(=O)(=O)c2ccccc2)CC1`, for which the “hERG current change (%, negative = inhibition) at 10uM” value stood at 0.403%.
The figure for `Cc1ccc2cc3cc(C(=O)NCCCN4CCCC4=O)oc3nc2c1` is 2.4%; for `O=C(O)CSCC(=O)Nc1ccc(C(=O)O)cc1` it is 12.5%; for `CCOCCCNC(=O)C(c1ccccc1)N(Cc1cccs1)C(=O)c1ccccc1O` (stereo not drawn) it is 14.3%.
`Nc1[nH]n2c(=O)c3c(nc2c1N=Nc1ccc(Cl)cc1)CCCC3`: the “hERG current change (%, negative = inhibition) at 10uM” value is reported as -8.56%.
As for `CCN1CCN(S(=O)(=O)c2ccc(C)c([N+](=O)[O-])c2)CC1`, the “hERG current change (%, negative = inhibition) at 10uM” value was -0.352%.
Take `CN(CCOc1ccccc1)C(=O)c1cc([N+](=O)[O-])cc([N+](=O)[O-])c1`: the “hERG current change (%, negative = inhibition) at 10uM” value was -56.9%.
For `COc1ccc(NC(=O)C2CCC(=O)N2S(=O)(=O)c2ccc(C)cc2)c(OC)c1` (stereo not drawn), the “hERG current change (%, negative = inhibition) at 10uM” value is recorded as -11%.
`Cc1ccc(C(=O)OCc2cn(-c3ccccc3)nn2)cc1`: the “hERG current change (%, negative = inhibition) at 10uM” value was found to be -7.92%.
The figure for `CC(=O)Nc1ccc(N2CCN(Cc3ccccc3)CC2)cc1` is -14.6%; for `CCCOc1ccc(N2C(=O)CC(N(CCc3ccc(OC)cc3)C(=O)c3ccccc3)C2=O)cc1` (stereo not drawn) it is -10.6%.
The figure for `S=C(NC1CCCCC1)N1CCn2cccc2C1c1cccnc1` (stereo not drawn) is -8.63%; for `Cc1ccc(C(=O)Nc2cnc3ccccn3c2=O)cc1` it is -17.2%; for `COc1ccccc1N1CCN(C(=O)CCc2ccccc2)CC1` it is -11.4%.
Consider `O=C(C1CC(=O)N(c2ccc(F)cc2)C1)N1CCOCC1` (stereo not drawn), for which the “hERG current change (%, negative = inhibition) at 10uM” value amounted to 1.27%.
As to `CC1(C)CC(=O)N(c2cccc(Cl)c2)C(=O)C1`, the “hERG current change (%, negative = inhibition) at 10uM” value worked out at 10.4%.
For `CCCCC1=CC2=CC(=O)C(C)(OC(=O)CC)C(=O)C2=CN1CCc1ccc(Br)cc1` (stereo not drawn), the “hERG current change (%, negative = inhibition) at 10uM” value is -58.9%.
As for `O=C(c1ccc(F)cc1)C1CCN(C(=S)Nc2ccc(F)cc2)CC1`, the figure is -57.2%; as for `CC(C)(C)[C@H]1C=C(C(=O)O)O[C@@H](OCCCCO)C1`, 6.41%.
The figure for `O=C(C1CCC(=O)N(C2CC2)C1)N1CCC(Oc2ccccc2F)CC1` (stereo not drawn) is 2.26%; for `CC(C)/C=C/C(=O)N1CCC(N2CCC(C(=O)N3CCOCC3)CC2)CC1` it is 11%.
As for `COC(=O)c1cc(-c2ccc(NC(C)=O)cc2)nc2ccccc12`, the figure is 6.01%; as for `Cc1ccc(Nc2nc(NCCCN3CCOCC3)nc(N)c2[N+](=O)[O-])cc1C`, -5.15%.
On to `CN(CC(=O)Nc1ccccc1Cl)C(=O)COC(=O)c1ccc(S(=O)(=O)C(F)F)cc1`, for which the “hERG current change (%, negative = inhibition) at 10uM” value is reported as -69.9%.
With `CCCc1cc(=O)oc2cc(OCC(=O)N3C[C@H]4C[C@@H](C3)c3cccc(=O)n3C4)c(Cl)cc12`, the “hERG current change (%, negative = inhibition) at 10uM” value is reported as -14.7%.
On to `CCN(CC(=O)NCc1ccc(Cl)cc1)C(=O)c1cc(OC)cc(OC)c1`, for which the “hERG current change (%, negative = inhibition) at 10uM” value was -48.4%.
`Cc1ccc(CNC(=O)NC23CC4CC(CC(C4)C2)C3)cc1`: the “hERG current change (%, negative = inhibition) at 10uM” value is on record as 7.24%.
As for `O=C(c1ccc2c(c1)OCCO2)N1CCN(c2ncc(C(F)(F)F)cc2Cl)CC1`, the “hERG current change (%, negative = inhibition) at 10uM” value was -41.3%.
As for `CC1CCCCC1NC(=O)COc1ncnc2sccc12` (stereo not drawn), the figure is 3.61%; as for `Cc1cccn2c(=O)c3cc(C(=O)NC4CCCC4)c(=N)n(CCCN4CCOCC4)c3nc12`, -74.7%; as for `CCOC(=O)N1CCN(C(=O)C2CCN(S(=O)(=O)c3ccc(Cl)cc3)CC2)CC1`, -48.7%.
The figure for `CCOC(=O)C1=NNC(C(=O)c2ccc(OC)cc2)C1c1ccccc1` (stereo not drawn) is -9.43%.
The figure for `COC(=O)C(CCSC)NC(=O)c1cccc([N+](=O)[O-])c1` (stereo not drawn) is -12.1%; for `Cc1sc2ncnc(N3CCCCC3)c2c1C` it is -11.9%.
Turning to `C=CCOCCN(C)C1=NS(=O)(=O)c2cc([N+](=O)[O-])ccc21`, the “hERG current change (%, negative = inhibition) at 10uM” value is on record as -19.8%.
The figure for `Cc1c(Cl)cccc1NC(=O)CN1CCC(C(O)(c2ccccc2)c2ccccc2)CC1` is -12.3%.
Consider `CCn1c(/C=C/Nc2ccccc2)[n+](CC)c2ccc(C(=O)OCC(F)(F)F)cc21.[I-]`, for which the “hERG current change (%, negative = inhibition) at 10uM” value is listed as -81.6%.
On to `COc1ccc(C(=O)NCCCn2ccnc2)cc1.Cl`, for which the “hERG current change (%, negative = inhibition) at 10uM” value is -5.63%.
For the compound `COc1ccc(OCC(O)CN(C2CCCCC2)C2CCCCC2)cc1.Cl` (stereo not drawn), the “hERG current change (%, negative = inhibition) at 10uM” value is -59.5%.
Consider `Br.CCCCCCC1CC(CSC(=N)N)OC1=O` (stereo not drawn), for which the “hERG current change (%, negative = inhibition) at 10uM” value is on record as -52.1%.
The figure for `Cc1c(N=Cc2cccnc2)c(=O)n(-c2ccccc2)n1C` is 2.93%; for `O=C(C[n+]1ccccc1)N/N=C/c1ccc(Cl)cc1.[Cl-]` it is -5.76%.
